We go through 19 molecules from PubChem BioAssay.

Values without a mark were called inactive. No rule for the calls is given here.

Sequence of Pantothenate synthetase (Mycobacterium tuberculosis (strain ATCC 25618 / H37Rv)) (P9WIL5 whole entry, looked up): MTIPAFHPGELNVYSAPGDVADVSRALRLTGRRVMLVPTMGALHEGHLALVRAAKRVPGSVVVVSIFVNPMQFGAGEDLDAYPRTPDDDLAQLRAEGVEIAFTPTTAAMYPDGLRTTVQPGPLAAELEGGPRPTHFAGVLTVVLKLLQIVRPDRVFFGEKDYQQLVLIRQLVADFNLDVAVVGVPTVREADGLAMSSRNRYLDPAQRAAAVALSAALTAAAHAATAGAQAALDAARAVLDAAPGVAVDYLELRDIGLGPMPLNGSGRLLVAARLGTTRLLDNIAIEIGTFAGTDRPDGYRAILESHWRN

The test concerns the target Pantothenate synthetase (Mycobacterium tuberculosis (strain ATCC 25618 / H37Rv)) (UniProt P9WIL5). Description: Recombinant Mtb pantothenate synthetase (PanC) inhibitors, coupled enzyme, confirmatory (AID 375).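 Also: 0% = full reaction with vehicle and 100% = no enzyme background.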 The note with it: coupled enzyme assay; at 10 µM, hits give high values.
One may read the inhibition as the relative decrease from the control value, in per cent. For the molecule `CCC12CN3CC(CC)(CN(C1)C3c1ccc(OC(C)C)cc1)C2=O` (centres undefined), the inhibition was 9%.
For the molecule `CCOC(=O)N1CCN(C(c2ccc(Cl)cc2)c2sc3nc(C)nn3c2O)CC1` (centres undefined), the inhibition was 0%.
Turning to `COc1ccccc1NC(=O)CSc1nnc(CC(=O)Nc2ccccc2)n1C`, the inhibition was 6%.
Turning to `COCCCn1c(SCC(=O)N2CCc3ccccc32)nnc1-c1ccoc1C`, the inhibition is 9%.
In the case of `COc1ccccc1CCNC(=O)C1CCCO1` (centres undefined) it was 0%; in that of `CCc1nnc(NC(=O)OCc2ccccc2)s1`, 0%.
Take `Cc1cccc(-n2c(N)c(C(=O)N3CCN(C)CC3)sc2=S)c1`: the inhibition is 1%.
With `CCOc1ccccc1N1Cc2cc(C)c(C)cc2C1`, the inhibition is 0%.
With `CC1=C(c2ccc(Cl)cc2)[N+](=O)C(C)(C)N1[O-]`, the inhibition was 0%.
In the case of `O=C(O)Cc1ccccc1C(=O)O` it was 0%; in that of `CCOC(=O)CN1C(=O)C2(OCCCO2)c2ccccc21`, 1%; in that of `Cc1cc(C)n(-c2cc(N3CCOCC3)ncn2)n1`, 1%.
For `Cn1cccc1Cc1nnc(SCC(N)=O)n1-c1ccc(F)cc1`, the inhibition is 0%.
With `CCNc1ccc2c(Cl)cc(=O)oc2c1`, the inhibition is 5%.
Consider `CCCC(=O)Nc1nnc(CC(=O)N2CCCC2)s1`, for which the inhibition is 0%.
Consider `COc1ccccc1NC(=O)N(Cc1ccccc1)c1ccccn1`, for which the inhibition was 6%.
In the case of `COc1ccc(OCc2nc(N)nc(Nc3cccc(C)c3C)n2)cc1`, the inhibition was 1%.
Turning to `CCCCn1c(NCCC)nc2c1c(=O)[nH]c(=O)n2C`, the inhibition was 0%.
Next, `Cc1ccnc(NC(=O)Nc2ccc(F)cc2)c1`: 0%.
